Reference: PubChem BioAssay AID1159580 (chemical genetic matrix, 2015)
The whole screen tested about 5,500 compounds, of which about 2,000 (36%) were called active. Inconclusive results (about 18%) are left out. Cut-off read from the data, not from the text of the source: active = normalized growth mostly below about 0.91 (no sharp cut-off); inconclusive = no clear call, values can overlap the other calls; inactive = mostly above about 0.92. Some of the results follow.

Test: chemical genetic growth profiling, strain panel (AID 1159580);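 note: tested at 20 µM; growth read once vehicle control cultures reached saturation at 30 °C; 1 = growth at the plate median or of vehicle wells; lower values mean less growth of the strain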
Settings: growth OD

Measured: normalized growth

CC1=C2C(O)C(=O)OC3CC4C(C)(C)C(=O)C=C[C@]4(C)C(CC1)[C@]23C (some centres not stated)
inactive: S. cerevisiae deletion strains, locus YJR043C, strain POL32, hits give low values 1.01 | S. cerevisiae deletion strains, locus YJR066W, strain TOR1, hits give low values 0.967 | S. cerevisiae deletion strains, locus YJR075W, strain HOC1, hits give low values 1.03 | S. cerevisiae deletion strains, locus YKL009W, strain mrt4, hits give low values 1.03 | S. cerevisiae deletion strains, locus YKL068W, hits give low values 1.01 | S. cerevisiae deletion strains, locus YKL085W, strain MDH1 (second series), hits give low values 1 | S. cerevisiae deletion strains, locus YKL085W, strain MDH1, hits give low values 1 | S. cerevisiae deletion strains, locus YKL160W, strain elf1, hits give low values 1 | S. cerevisiae deletion strains, locus YKR001C, strain vps1, hits give low values 0.996 | S. cerevisiae deletion strains, locus YKR026C, strain gcn3, hits give low values 1.01 | S. cerevisiae deletion strains, locus YKR091W, strain srl3, hits give low values 1.01 | S. cerevisiae deletion strains, locus YLL001W, strain dnm1, hits give low values 0.992 | S. cerevisiae deletion strains, locus YLL026W, hits give low values 1.01 | S. cerevisiae deletion strains, locus YLL041C, strain sdh2, hits give low values 1.02 | S. cerevisiae deletion strains, locus YLR027C, strain aat2, hits give low values 1 | S. cerevisiae deletion strains, locus YLR039C, strain RIC1, hits give low values 1.15 | S. cerevisiae deletion strains, locus YLR058C, strain SHM2, hits give low values 1.03 | S. cerevisiae deletion strains, locus YLR102C, strain apc9, hits give low values 1.02 | S. cerevisiae deletion strains, locus YLR113W, strain HOG1, hits give low values 0.984 | S. cerevisiae deletion strains, locus YLR221C, strain rsa3, hits give low values 1.03 | S. cerevisiae deletion strains, locus YLR258W, strain gsy2, hits give low values 1.01 | S. cerevisiae deletion strains, locus YLR262C, strain YPT6 (second series), hits give low values 1.06 | S. cerevisiae deletion strains, locus YLR268W, strain sec22, hits give low values 1.02 | S. cerevisiae deletion strains, locus YLR320W, strain mms22, hits give low values 1.01 | S. cerevisiae deletion strains, locus YLR342W, strain FKS1 (second series), hits give low values 1.03 | S. cerevisiae deletion strains, locus YLR342W, strain FKS1, hits give low values 1.01 | S. cerevisiae deletion strains, locus YLR357W, strain rsc2, hits give low values 1.02 | S. cerevisiae deletion strains, locus YLR370C, strain arc18, hits give low values 1 | S. cerevisiae deletion strains, locus YLR371W, strain rom2, hits give low values 0.985 | S. cerevisiae deletion strains, locus YLR384C, strain iki3, hits give low values 1.02 | S. cerevisiae deletion strains, locus YLR418C, strain cdc73, hits give low values 1.07 | S. cerevisiae deletion strains, locus YML016C, strain PPZ1, hits give low values 1.02 | S. cerevisiae deletion strains, locus YML032C, strain rad52, hits give low values 1 | S. cerevisiae deletion strains, locus YML120C, strain ndi1, hits give low values 1 | S. cerevisiae deletion strains, locus YML124C, strain tub3, hits give low values 1.01 | S. cerevisiae deletion strains, locus YMR058W, strain fet3, hits give low values 1.01 | S. cerevisiae deletion strains, locus YMR078C, strain ctf18, hits give low values 1.02 | S. cerevisiae deletion strains, locus YMR125W, strain sto1, hits give low values 1.01 | S. cerevisiae deletion strains, locus YMR129W, hits give low values 1.01 | S. cerevisiae deletion strains, locus YMR205C, strain PFK2, hits give low values 1 | S. cerevisiae deletion strains, locus YMR223W, strain ubp8, hits give low values 1.01 | S. cerevisiae deletion strains, locus YMR231W, strain pep5, hits give low values 1.01 | S. cerevisiae deletion strains, locus YMR307W, strain GAS1, hits give low values 1.03 | S. cerevisiae deletion strains, locus YNL067W, strain RPL9B, hits give low values 1.05 | S. cerevisiae deletion strains, locus YNL071W, strain lat1, hits give low values 0.999 | S. cerevisiae deletion strains, locus YNL128W, strain TEP1, hits give low values 1.02 | S. cerevisiae deletion strains, locus YNL183C, strain NPR1, hits give low values 0.978 | S. cerevisiae deletion strains, locus YNL209W, strain ssb2, hits give low values 1.01 | S. cerevisiae deletion strains, locus YNL233W, strain BNI4, hits give low values 1.06 | S. cerevisiae deletion strains, locus YNL248C, strain rpa49, hits give low values 1.01 | S. cerevisiae deletion strains, locus YNL250W, strain rad50, hits give low values 1.03 | S. cerevisiae deletion strains, locus YNL271C, strain bni1, hits give low values 1.02 | S. cerevisiae deletion strains, locus YNL298W, strain CLA4, hits give low values 1 | S. cerevisiae deletion strains, locus YNL307C, strain MCK1, hits give low values 1.03 | S. cerevisiae deletion strains, locus YNL322C, strain KRE1 (second series), hits give low values 1.04 | S. cerevisiae deletion strains, locus YNR049C, strain mso1, hits give low values 1.01 | S. cerevisiae deletion strains, locus YNR052C, strain pop2, hits give low values 1.04 | S. cerevisiae deletion strains, locus YOL012C, strain htz1 0.949 | S. cerevisiae deletion strains, locus YOL147C, strain pex11, hits give low values 1.01 | S. cerevisiae deletion strains, locus YOR001W, strain rrp6, hits give low values 1.01 | S. cerevisiae deletion strains, locus YOR061W, strain CKA2, hits give low values 1.01 | S. cerevisiae deletion strains, locus YOR069W, strain VPS5, hits give low values 1.01 | S. cerevisiae deletion strains, locus YOR070C, strain gyp1, hits give low values 1.02 | S. cerevisiae deletion strains, locus YOR080W, strain dia2, hits give low values 1.02 | S. cerevisiae deletion strains, locus YOR083W, strain WHI5, hits give low values 1.01 | S. cerevisiae deletion strains, locus YOR106W, strain vam3, hits give low values 0.983 | S. cerevisiae deletion strains, locus YOR136W, strain idh2, hits give low values 1.03 | S. cerevisiae deletion strains, locus YOR144C, strain elg1, hits give low values 1.01 | S. cerevisiae deletion strains, locus YOR184W, strain ser1, hits give low values 1.01 | S. cerevisiae deletion strains, locus YOR231W, strain MKK1, hits give low values 1.03 | S. cerevisiae deletion strains, locus YOR265W, strain rbl2, hits give low values 1 | S. cerevisiae deletion strains, locus YOR270C, strain vph1, hits give low values 1.05 | S. cerevisiae deletion strains, locus YOR290C, strain snf2, hits give low values 1.01 | S. cerevisiae deletion strains, locus YOR316C, strain cot1, hits give low values 1.01 | S. cerevisiae deletion strains, locus YPL051W, strain arl3, hits give low values 1.02 | S. cerevisiae deletion strains, locus YPL055C, strain LGE1, hits give low values 1.03 | S. cerevisiae deletion strains, locus YPL078C, strain atp4, hits give low values 0.998 | S. cerevisiae deletion strains, locus YPL106C, strain sse1, hits give low values 1.03 | S. cerevisiae deletion strains, locus YPL240C, strain hsp82, hits give low values 1.01 | S. cerevisiae deletion strains, locus YPL241C, strain CIN2, hits give low values 1.01 | S. cerevisiae deletion strains, locus YPL256C, strain CLN2, hits give low values 1.01 | S. cerevisiae deletion strains, locus YPR119W, strain clb2, hits give low values 1.01 | S. cerevisiae deletion strains, locus YPR141C, strain kar3, hits give low values 1.03 | S. cerevisiae deletion strains, locus YPR163C, strain tif3, hits give low values 1.02 | S. cerevisiae deletion strains, locus YPR167C, strain met16, hits give low values 1.03 | S. cerevisiae deletion strains, strain wtn01, hits give low values 0.994 | S. cerevisiae strains, strain wild type, hits give low values 1.01
